Among the test systems are RPMI-8226 leukemia; OVCAR-8 ovarian; OVCAR-5 ovarian; OVCAR-4 ovarian; SK-OV-3 ovarian; IGROV1 ovarian; OVCAR-3 ovarian; HS 578T breast; NCI/ADR-RES ovarian; T-47D breast; BT-549 breast; MDA-MB-435 melanoma; SW-620 colon; MCF7 breast; HCT-116 colon; KM12 colon; HCC-2998 colon.
Common to all, as to test: NCI-60 one-dose screen, 48 h (100 = growth as untreated, 0 = no growth, -100 = all killed)
Conditions in all cases: 10 µM unless noted

Each structure is given as a SMILES string. Compounds without any hit were thinned out: in the full panel of roughly 83,000, 20% have a hit.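 Compound tested at a single concentration for 48 hours in 96-well plates; a percent growth value below 10 was scored as active.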 Values without a mark were called inactive. Calls of active or inactive are those of the source.

With `Cc1cc2c(C#N)n3c(c2cc1C)C(=O)C(c1ccccc1)Oc1ccccc1-3` (stereo not drawn), the growth is 29.6% in the assay with RPMI-8226 leukemia; 23.6% in the assay on OVCAR-8 ovarian; 48.6% in the assay on OVCAR-5 ovarian; 22.4% in the assay with OVCAR-4 ovarian; 39.6% in the assay on SK-OV-3 ovarian; 48.8% in the assay with IGROV1 ovarian. The growth was 25.3% with OVCAR-3 ovarian; 46.2% in the assay on HS 578T breast; 25.8% with NCI/ADR-RES ovarian; 15.2% in the assay with T-47D breast; 17% in the assay with BT-549 breast; 0.71% (active) with MDA-MB-435 melanoma. Also, the growth with SW-620 colon is 47.3%; with MCF7 breast, 68.2%; in the assay with HCT-116 colon it was 12.8%; with KM12 colon, 15.2%.
Take `Cn1c(=O)c2nc(SCc3ccccc3)n(C)c2n(C)c1=O`: the growth with RPMI-8226 leukemia was 117%; in the assay on OVCAR-8 ovarian it was 106%; in the assay on OVCAR-5 ovarian it was 97.6%; with OVCAR-4 ovarian, 118%; in the assay with SK-OV-3 ovarian it was 99.2%; in the assay on IGROV1 ovarian, 139%. Further, the growth in the assay with OVCAR-3 ovarian was 117%; in the assay with HS 578T breast, 104%; in the assay on NCI/ADR-RES ovarian, 112%; with T-47D breast, 98.4%; in the assay on BT-549 breast it was 107%; in the assay on MDA-MB-435 melanoma, 113%. Besides, the growth in the assay on SW-620 colon is 106%; in the assay with MCF7 breast, 106%; in the assay with HCT-116 colon, 98.9%; with KM12 colon, 104%.
Consider `O=C(Nc1nc(-c2ccc(Cl)cc2)cs1)c1cc(O)c(O)c(O)c1`, for which the growth in the assay with RPMI-8226 leukemia is 17.1%; in the assay with OVCAR-8 ovarian it was 15.5%; in the assay with OVCAR-5 ovarian, 62.6%; in the assay with OVCAR-4 ovarian, 27.8%; with SK-OV-3 ovarian, 43.4%; in the assay with IGROV1 ovarian, 15.7%. Moreover, the growth in the assay with OVCAR-3 ovarian is 40.1%; in the assay on HS 578T breast, 61.9%; in the assay on NCI/ADR-RES ovarian, 13.6%; with T-47D breast it was 25.4%; in the assay with BT-549 breast, 24.6%; in the assay on MDA-MB-435 melanoma, 41%. Moreover, the growth in the assay with SW-620 colon is 25.3%; in the assay with MCF7 breast it was 28.3%; in the assay with HCT-116 colon it was 17.7%; in the assay on KM12 colon, 51.3%.
In the case of `CCOc1cccc(C2CC(=O)Nc3cc4c(cc32)OCO4)c1` (stereo not drawn), the growth is 71.1% with RPMI-8226 leukemia; 89% in the assay with OVCAR-8 ovarian; 109% in the assay with OVCAR-5 ovarian; 89.9% with OVCAR-4 ovarian; 86.6% with SK-OV-3 ovarian; 83.4% in the assay with IGROV1 ovarian. Moreover, the growth in the assay with OVCAR-3 ovarian is 82.4%; in the assay with HS 578T breast, 91.6%; in the assay on NCI/ADR-RES ovarian it was 82.3%; in the assay on T-47D breast, 66.9%; in the assay on BT-549 breast, 82.4%; in the assay with MDA-MB-435 melanoma, 29.2%. Moreover, the results for the growth in the assay on SW-620 colon, in the assay with HCT-116 colon and in the assay with HCC-2998 colon were 84.2%, 80.7% and 86.4%, respectively.
Turning to `O=C(/C=C/c1ccc(Cl)cc1)c1ccccc1`, the growth in the assay with RPMI-8226 leukemia was 1.52% (active); in the assay with OVCAR-8 ovarian it was 97.5%; in the assay on OVCAR-5 ovarian, 99.5%; in the assay with OVCAR-4 ovarian, 107%; in the assay on SK-OV-3 ovarian it was 126%; with IGROV1 ovarian it was 101%. The growth with OVCAR-3 ovarian was 101%; in the assay on HS 578T breast, 126%; with NCI/ADR-RES ovarian, 107%; in the assay with T-47D breast, 92.4%; in the assay on BT-549 breast it was 104%; with MDA-MB-435 melanoma it was 97%. The growth is 89.3% in the assay with SW-620 colon, 24.1% in the assay with MCF7 breast, 54% in the assay on HCT-116 colon and 77.1% with KM12 colon.
For the compound `COc1cc(/C=C/C(=O)c2c(-c3ccc(Cl)cc3)nc3sc(C)nn23)cc(OC)c1OC`, the growth in the assay on RPMI-8226 leukemia is -15.6% (active); with OVCAR-8 ovarian, 53.3%; in the assay with OVCAR-5 ovarian, 106%; in the assay on OVCAR-4 ovarian, 74.8%; in the assay with SK-OV-3 ovarian, 110%; in the assay on IGROV1 ovarian, 89.7%. For the same compound, the growth in the assay with OVCAR-3 ovarian was 88.4%; with HS 578T breast it was 109%; with NCI/ADR-RES ovarian it was 59.8%; with T-47D breast, 19.3%; in the assay on BT-549 breast, 79.3%; with MDA-MB-435 melanoma, 73.9%. The growth with SW-620 colon is 59.6%; in the assay on MCF7 breast, 38.1%; in the assay on HCT-116 colon it was 50.2%; with KM12 colon, 73.6%.
Regarding `COc1ccc2c(c1)/C(=C\c1c[nH]c3ccc(F)cc13)C(=O)N2`, the growth with RPMI-8226 leukemia was 61.5%; with OVCAR-8 ovarian, 81.9%; in the assay with OVCAR-5 ovarian, 100%; with OVCAR-4 ovarian, 65.1%; in the assay with SK-OV-3 ovarian it was 93.4%; in the assay on IGROV1 ovarian, 69.5%. For the same compound, the growth is 83.7% in the assay with OVCAR-3 ovarian; 99.9% in the assay on HS 578T breast; 85.2% in the assay on NCI/ADR-RES ovarian; 42.8% in the assay on T-47D breast; 106% in the assay on BT-549 breast; 91.5% in the assay on MDA-MB-435 melanoma. The growth in the assay on SW-620 colon is 107%; in the assay with HCT-116 colon, 80%; in the assay with HCC-2998 colon it was 92.7%; in the assay on KM12 colon, 21.1%.
Take `COC(=O)CCC1=C(C)/C(=C/c2[nH]c(-c3ccc[nH]3)cc2OC)N=C1C`: the growth in the assay with RPMI-8226 leukemia was -57% (active); in the assay with OVCAR-8 ovarian, 10%; in the assay on OVCAR-5 ovarian, 35%; with OVCAR-4 ovarian, 23.4%; with SK-OV-3 ovarian it was 40%; with IGROV1 ovarian, 25.9%. Also, the growth in the assay with OVCAR-3 ovarian is -56.9% (active); in the assay with HS 578T breast, 1.28% (active); with NCI/ADR-RES ovarian it was 14.8%; with T-47D breast, -36% (active); with BT-549 breast it was 14.3%; in the assay on MDA-MB-435 melanoma it was -13.5% (active). Also, the growth in the assay with SW-620 colon is 8.99% (active); with HCT-116 colon, -61.8% (active); in the assay with HCC-2998 colon it was 9.8% (active); in the assay with KM12 colon, 5.49% (active).
With `Cc1c(C(N)=O)sc2ncn(Cc3ccccc3)c(=O)c12`, the growth in the assay with RPMI-8226 leukemia is 59.5%; in the assay with OVCAR-8 ovarian it was 110%; in the assay on OVCAR-5 ovarian, 101%; in the assay with OVCAR-4 ovarian, 111%; in the assay with SK-OV-3 ovarian, 106%; with IGROV1 ovarian it was 2.39% (active). The growth with OVCAR-3 ovarian was 104%; with HS 578T breast it was 67.7%; in the assay with NCI/ADR-RES ovarian, 105%; with T-47D breast, 98.1%; with BT-549 breast it was 62.6%; in the assay on MDA-MB-435 melanoma it was 53.7%. Also, the growth was 103% with SW-620 colon, 99.8% with MCF7 breast, 94.7% in the assay on HCT-116 colon and 110% with KM12 colon.
